Here are results for 28 molecules from PubChem BioAssay.
Also: test concentration not given here.

The nature of the first assay: calcein-AM signal in unstimulated myeloma cells – cell-based, calcein-AM fluorescence, 48 h, PK04 Diversity Set, profiling panel (AID 1166).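 Also: cells grown under basal conditions without added stimulus.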 Conditions: RPMI8226 myeloma viability, higher = more signal.
For the molecule `C=CCOC(=O)[C@H]1[C@@H]2C(=O)O[C@@H](c3ccccc3)[C@@H](c3ccccc3)N2[C@@H](c2ccc(OCCOC(=O)[C@@H]3C[C@@H]4C(=O)N[C@@H](CCCCNC(C)=O)C(=O)N4[C@@H]3c3ccc(O)cc3)cc2)[C@]12C(=O)Nc1ccc(I)cc12`, the z-score is -0.957.
Same read-out and setting: the figure for `O=c1n(-c2ccccc2)c(=O)n2n1CC(COc1ccccc1)=C([C@H](O)CCc1ccccc1)[C@@H]2CO` is -2.34.
Turning to `CN(C)C(=O)[C@]1(CCS(=O)(=O)c2ccccc2)N=C(c2ccc(OCCCO)cc2)O[C@@H]1c1ccccc1N=[N+]=[N-]`, the z-score is 0.517.
As for `COC(=O)[C@@]1(Cc2ccccc2)[C@@H]2C(=CC(=O)[C@H]2CC(=O)C(=O)N(C)C)CN1C(=O)c1ccccc1`, the z-score is -1.81.
For the molecule `CCOC(=O)C[C@H]1[C@H](OC(=O)Cc2ccc3c(c2)OCO3)[C@@H](NC(=O)Cc2ccc(OC)cc2)c2cc(OCCCO)ccc2N1C(=O)c1ccc2ccccc2n1`, the z-score was -0.577.
Turning to `CC1CC/C=C\[C@H]2OC34C=CCN(C(C)C)C(=O)[C@H]3N(CCCCCCO)C(=O)[C@@H]4C2C(=O)O1` (stereo partly drawn), the z-score is 0.626.

The next assay can be described thus: JC-1 mitochondrial signal, unstimulated HepG2 cells – cell-based, JC-1 fluorescence, 24 h, 100 nL compound, profiling panel (AID 1167). Conditions: HepG2 mitochondrial potential, higher = more signal.
On to `CCCCCCc1nc(C2CC2)cc2c1[Si](C(C)C)(C(C)C)OC2`, for which the z-score was -1.01.
`COc1ccc([Si](C)(C)[C@H]2[C@H](CCO)O[C@@]3(C(=O)N(Cc4cccc(N5C(=O)COc6ccccc65)c4)c4ccccc43)[C@@H]2C)cc1` returned a z-score of 0.0559.
On the same count and under the same terms, the figure for `C=C(/C(=C/C[C@H](OC(=O)c1ccncc1)c1ccc(CO)o1)c1cc(C(=O)OC)ccc1OC)C(C)C` is -0.133; for `COC(=O)[C@@]1(Cc2ccccc2N=[N+]=[N-])N=C(c2ccc(OCCCO)cc2)O[C@H]1c1ccccc1N=[N+]=[N-]` it is -1.63.
`O=C1O[C@H](c2ccccc2)[C@H](c2ccccc2)N2[C@H]1[C@@H](C(=O)Nc1nc3ccccc3s1)[C@]1(C(=O)Nc3ccccc31)[C@H]2c1ccc(OCCO)cc1` showed a z-score of -1.99.
`C=CCC(OC(C)=O)[C@@H]1[C@@H](N(Cc2cc3ccccc3o2)C(=O)c2ccc(C)cc2)c2cc(OCCCO)ccc2N1C(=O)Cc1ccc(OC)cc1` (stereo partly drawn): the z-score is 2.52.
`C[C@@H]1ON(c2ccc(C(=O)OC(C)(C)C)cc2)[C@H](c2ccc(O)cc2)[C@H]1C(=O)N1C(=O)OC[C@H]1Cc1ccccc1` came in with a z-score of -3.38.
In turn, `C=CCNC(=O)[C@H]1[C@@H]2C(=O)O[C@@H](c3ccccc3)[C@@H](c3ccccc3)N2[C@@H](c2ccc(O)cc2)[C@]12C(=O)Nc1ccc(C#CC3(O)CCCCCC3)cc12` registered a z-score of -2.86.
As for `CCCC[C@@H]1C[C@H]1[C@@H](NC(=O)Cc1ccccc1)c1ccc(-c2ccccc2)cc1`, the z-score was -0.929.
`C=C(COC)/C(=C/C[C@H](OC(=O)c1ccncc1)c1ccccc1OCCO)c1cnc2ccccc2c1` registered a z-score of 1.23.
In turn, `[N-]=[N+]=Nc1ccccc1[C@@H]1OC(c2ccc(OCCCO)cc2)=N[C@]1(Cc1ccccc1)C(=O)NCC(O)CO` (stereo partly drawn) had a z-score of 0.307.
Turning to `CC(C)N1CC=CC23O[C@@H]4C=CCOC(=O)[C@@H]4[C@H]2C(=O)N(CCCO)[C@@H]3C1=O` (stereo partly drawn), the z-score is -0.4.
Molecule `CC(c1ccccc1)C(O)C1C=CC2C(=O)N(c3ccccc3)C(=O)C2N1Nc1ccc([N+](=O)[O-])cc1` (stereo not drawn) returned a z-score of -0.411.
In turn, `CC(C)C(CO)N1C(=O)[C@@H]2C3C(=O)OCCC/C=C\[C@H]3OC23C=CCN(C(C)(C)C)C(=O)[C@@H]13` (stereo partly drawn) returned a z-score of -0.3.
For the molecule `COCCCNC(=O)[C@@]1(Cc2ccccc2N=[N+]=[N-])N=C(c2ccc(OCCCO)cc2)O[C@H]1c1ccccc1`, the z-score is 1.02.
For `CN1C(=O)C2C=CC(C(O)c3ccc(F)cc3)N(Nc3ccccc3)C2C1=O` (stereo not drawn), the z-score is -1.81.
`COCCOC(=O)N1C(=O)[C@@]2(c3cc(C#CC4=CCCCC4)ccc31)[C@H](c1ccc(OCCO)cc1)N1[C@H](c3ccccc3)[C@H](c3ccccc3)OC(=O)[C@H]1[C@@H]2C(=O)NC[C@H](O)c1ccccc1` came in with a z-score of -0.9.
Molecule `COC(=O)C1=CC(CCCO)=CC(C2CC2)N(C)C=C1C(=O)OC` (stereo not drawn) returned a z-score of 0.63.
For `O=C(NCC(F)(F)F)[C@@H]1c2ccccc2C(=O)N(Cc2ccc(OC(F)(F)F)cc2)[C@H]1c1ccc(CO)cc1`, the z-score was 1.66.
Same read-out and setting: the figure for `COc1cccc(/C=C/C=O)c1` is 1.04; for `COC(=O)C(CC#Cc1ccc2c(c1)[C@]1(C(=O)N2)[C@H](c2ccccc2OCCO)N2[C@H](c3ccccc3)[C@H](c3ccccc3)OC(=O)[C@H]2[C@@H]1C(=O)NC[C@H](O)c1ccccc1)C(=O)OC` it is -1.12.
On to `CC(C)OC(=O)C=C1C[C@@H](c2ccc(C(F)(F)F)cc2)O[C@@H](c2ccc(C(F)(F)F)cc2)O1`, for which the z-score was -0.393.
